# Laboratory results: the antibiotic and cytotoxicity screens of Wong et al. (2023)
# The whole screen tested about 39,000 compounds, of which about 3,300 (8.5%) were called active. Only a selection was taken, and actives are over-represented in it overall.
# Tested on: HepG2
# Assay: cytotoxicity call (relative viability < 0.9)
# Conditions: 10 µM
row,SMILES,cytotoxicity call
1,O=C1C=CC(=O)N1,active
2,COc1ccc(CN(C)C[C@@H]2Oc3c(NC(=O)Nc4cccc5ccccc45)cccc3C(=O)N([C@@H](C)CO)C[C@@H]2C)cc1,inactive
3,CC1CCC(NC(=O)N(CCCl)[NH2+][O-])CC1 (centres undefined),inactive
4,COC(=O)C1=C2CC[C@H](CO)NC(=O)N[C@H](Cc3ccccc3)C(=O)NCc3cn(nn3)C[C@@H](Cc3ccccc3)NC(=O)c3oc(c(C(=O)OC)c3C(=O)OC)CC[C@H](CO)NC(=O)N[C@H](Cc3ccccc3)C(=O)NCc3cn(nn3)C[C@@H](Cc3ccccc3)NC(=O)C(=C1C(=O)OC)O2,inactive
5,C[C@@H]1CN([C@@H](C)CO)C(=O)c2cc(NS(=O)(=O)c3ccc(Cl)cc3)ccc2O[C@@H]1CN(C)Cc1ccc(-c2ccccc2)cc1,active
6,C=CC(=O)NCCN1CCCCC1,inactive
7,C[C@@H]1CN([C@@H](C)CO)C(=O)c2cc(NC(=O)C3CC3)ccc2O[C@@H]1CN(C)Cc1ccc(-c2ccccc2)cc1,inactive
8,C[C@@H]1CN([C@H](C)CO)C(=O)c2cc(NC(=O)Cc3cn(C)c4ccccc34)ccc2O[C@@H]1CN(C)Cc1ccc(Cl)c(Cl)c1,active
9,C[C@@H]1CCCCO[C@H](CN(C)C(=O)Nc2cccc3ccccc23)[C@H](C)CN([C@@H](C)CO)C(=O)c2cc(NC(=O)Nc3ccc4c(c3)OCO4)ccc2O1,inactive
10,Cn1cnc(S(=O)(=O)N2C[C@@H](O)COC[C@H]3O[C@@H](CC(=O)NCc4cc(F)cc(F)c4)CC[C@@H]32)c1,inactive
11,C[C@@H]1CN([C@@H](C)CO)C(=O)c2cc(N(C)C)ccc2O[C@@H](C)CCCCO[C@H]1CN(C)C(=O)CCCN(C)C,inactive
12,CC1=NCCN1,inactive
13,O=C1c2ccccc2C(=O)c2c1ccc(O)c2O,inactive
14,N[C@@H](CCc1ccccc1Cl)c1ccc2c(c1)OCCO2,active
15,Cc1ccc(Nc2c(-c3ccccc3)nc3ccccn23)cc1,inactive
16,Cc1noc(C)c1NC(=O)N(C)C[C@@H]1Oc2ncc(C#CCN(C)C)cc2C(=O)N([C@@H](C)CO)C[C@H]1C,inactive
17,C[C@H](CO)N1C[C@H](C)[C@H](CN(C)Cc2ccc(Cl)c(Cl)c2)OCCCC[C@H](C)Oc2ccc(NC(=O)NC3CCCCC3)cc2C1=O,active
18,CC1(C)CCC(c2ccc(Cl)cc2)=C(CN2CCN(c3ccc(C(=O)NS(=O)(=O)c4ccc(N[C@@H](CCN5CCOCC5)CSc5ccccc5)c(S(=O)(=O)C(F)(F)F)c4)cc3)CC2)C1,active
19,C[C@H](CO)N1C[C@H](C)[C@@H](CN(C)S(C)(=O)=O)Oc2ccc(NC(=O)NC3CCCCC3)cc2C1=O,inactive
20,COc1ccc(NC(=O)N(C)C[C@H]2Oc3ccc(NS(=O)(=O)c4cn(C)cn4)cc3CC(=O)N([C@@H](C)CO)C[C@H]2C)cc1,inactive
21,COc1ccc(NC(=O)N(C)C[C@H]2OCCCC[C@@H](C)Oc3ccc(NC(=O)Nc4c(C)noc4C)cc3C(=O)N([C@@H](C)CO)C[C@H]2C)cc1,inactive
22,C[C@@H]1CN([C@@H](C)CO)C(=O)c2cc(NC(=O)Cc3ccccc3)ccc2O[C@@H](C)CCCCO[C@@H]1CN(C)C(=O)CCC(F)(F)F,inactive
23,CC1CCC2(OC1)OC1CC3C4CC=C5CC(O)CCC5(C)C4CCC3(C)C1C2C (centres undefined),inactive

row,SMILES,cytotoxicity call
1,COC(=O)c1cccnc1,inactive
2,COc1cccc(OC)c1O,inactive
3,C[C@H]1CN([C@@H](C)CO)S(=O)(=O)c2ccc(Br)cc2O[C@H]1CN(C)C(=O)Cc1ccccc1,active
4,C[C@@H]1CN([C@@H](C)CO)C(=O)c2cccc(NC(=O)Nc3ccc(C(F)(F)F)cc3)c2O[C@@H]1CN(C)Cc1ccc(-c2ccccc2)cc1,inactive
5,Cn1c(=O)n2n(c1=O)[C@H](C1CC1)C=C1CN3[C@@H]([C@H](Cc4ccccc4)OC(=O)[C@@H]3Cc3ccc(-n4cc(CCC(=O)NO)nn4)cc3)[C@@H]12,inactive
6,Cc1ccc(S(=O)(=O)Nc2cc([C@@H](C(=O)OC(C)C)C(=O)C(F)(F)F)c(O)c3ccccc23)c(C)c1,inactive
7,CC(C)NC(=O)N(C)C[C@H]1Oc2ccc(NS(=O)(=O)c3ccccc3)cc2CC(=O)N([C@@H](C)CO)C[C@H]1C,inactive
8,CC(=O)NCCCS(=O)(=O)O,inactive
9,O=C(NCCCN1CCOCC1)[C@@H]1[C@@H](CO)[C@@H]2Cn3c(ccc(C4=CCCCC4)c3=O)[C@H]1N2,inactive
10,CC(C)NC(=O)N(C)C[C@H]1Oc2ccc(NC(=O)Nc3ccc4c(c3)OCO4)cc2CC(=O)N([C@H](C)CO)C[C@H]1C,inactive
11,O=C(C1=C[C@@H](c2csc3ccccc23)C[C@@H](OCc2ccc(CO)cc2)O1)N1CCN(Cc2ccc3c(c2)OCO3)CC1,active
12,C[C@@H]1CN([C@H](C)CO)C(=O)c2cc(NS(=O)(=O)c3cccs3)ccc2O[C@@H]1CN(C)C(=O)Nc1cccc2ccccc12,inactive
13,C[C@H]1CN([C@@H](C)CO)C(=O)Cc2cc(NC(=O)Nc3ccc4c(c3)OCO4)ccc2O[C@H]1CN(C)Cc1ccc(Oc2ccccc2)cc1,inactive
14,COCC#Cc1cnc2c(c1)C(=O)N([C@@H](C)CO)C[C@H](C)[C@H](CN(C)S(=O)(=O)c1cn(C)cn1)O2,inactive
15,C[C@@H]1CN([C@H](C)CO)S(=O)(=O)c2ccc(C#CCC3CCCC3)cc2O[C@H]1CN(C)C(=O)c1cnccn1,inactive
16,C[C@@H]1CN([C@@H](C)CO)C(=O)c2cccc(NC(=O)Nc3ccccc3)c2O[C@H]1CN(C)Cc1ccc(-c2ccccc2)cc1,inactive
17,COc1ccc(CN(C)C[C@@H]2OCCCC[C@H](C)Oc3ccc(NC(=O)Nc4ccc(OC)cc4)cc3C(=O)N([C@@H](C)CO)C[C@@H]2C)cc1,active
18,O=C(O)[C@H]1C2C(=O)N3CCCO[C@@H]3[C@]23C=C[C@H]1O3 (some centres undefined),inactive
19,O=C(O)c1ccccn1,inactive
20,CN(C)CCCN1c2ccccc2CCc2ccc(Cl)cc21.Cl,inactive
21,C[C@H](CO)N1C[C@H](C)[C@@H](CN(C)Cc2ccc3c(c2)OCO3)OCCCC[C@H](C)Oc2ccc(NC(=O)Nc3ccc4c(c3)OCO4)cc2C1=O,inactive
22,C[C@H]1CN([C@@H](C)CO)C(=O)c2cccc(NC(=O)c3ccc(-c4nccs4)cc3)c2O[C@H]1CN(C)C(=O)NC1CCCCC1,inactive
23,CC(C)NC(=O)N(C)C[C@H]1OCCCC[C@@H](C)Oc2ccc(NC(=O)Nc3ccc(F)cc3)cc2C(=O)N([C@@H](C)CO)C[C@H]1C,inactive

row,SMILES,cytotoxicity call
1,Cc1ccc(S(=O)(=O)N(C)C[C@H]2OCCCC[C@@H](C)Oc3ccc(NC(=O)Nc4ccc5c(c4)OCO5)cc3C(=O)N([C@@H](C)CO)C[C@H]2C)cc1,inactive
2,COc1ccc(NC(=O)Nc2ccc3c(c2)C(=O)N([C@@H](C)CO)C[C@H](C)[C@H](CN(C)Cc2ccc(Cl)c(Cl)c2)OCCCC[C@@H](C)O3)cc1,inactive
3,C[C@@H]1CN([C@H](C)CO)C(=O)c2cc(NS(=O)(=O)c3ccc(Cl)cc3)ccc2O[C@@H](C)CCCCO[C@@H]1CN(C)CC1CCCCC1,active
4,Cc1ccc(S(=O)(=O)N(C)C[C@@H]2OCCCC[C@H](C)Oc3ccc(NC(=O)C4CCCCC4)cc3C(=O)N([C@H](C)CO)C[C@@H]2C)cc1,inactive
5,O=C(Nc1ccc(C(F)(F)F)cc1)Nc1ccc2c(c1)[C@@H]1C[C@@H](CC(=O)N3CCc4ccccc4C3)O[C@H](CO)[C@@H]1O2,active
6,Cc1noc(C)c1NC(=O)N(C)C[C@@H]1OCCCC[C@@H](C)Oc2ccc(NC(=O)C3CCCCC3)cc2C(=O)N([C@@H](C)CO)C[C@H]1C,inactive
7,CCS(=O)(=O)N1CCNCC1,inactive
8,O=C(C[C@@H]1C[C@H]2c3cc(NC(=O)NC4CCCC4)ccc3O[C@H]2[C@@H](CO)O1)NCc1ccc2c(c1)OCO2,inactive
9,C[C@H](CO)N1C[C@H](C)[C@H](CN(C)S(=O)(=O)c2cn(C)cn2)Oc2ccc(NC(=O)C3CCCCC3)cc2C1=O,inactive
10,O=C(O)Cn1c(=O)oc2ccccc21,inactive
11,COCC(=O)N1CC[C@@H](O)[C@@H]1Cc1cnn(C)c1,inactive
12,COc1ccccc1S(=O)(=O)N1C[C@@H](O)COC[C@@H]2O[C@@H](CC(=O)O)CC[C@H]21,inactive
13,C[C@H]1CCCCO[C@H](CN(C)C(=O)NC2CCCCC2)[C@@H](C)CN([C@@H](C)CO)C(=O)c2cc(NS(=O)(=O)c3ccccc3)ccc2O1,inactive
14,NCCCn1c2c(c3ccccc31)CCCC2,active
15,C[C@@H]1CN([C@@H](C)CO)C(=O)c2cc(NC(=O)Cn3cnnn3)ccc2O[C@H]1CN(C)Cc1ccc2c(c1)OCO2,inactive
16,Cc1ccc(S(=O)(=O)Nc2ccc3c(c2)C(=O)N([C@H](C)CO)C[C@@H](C)[C@@H](CN(C)Cc2ccc(Oc4ccccc4)cc2)O3)cc1,active
17,Cc1noc(C)c1NC(=O)Nc1ccc2c(c1)CC(=O)N([C@H](C)CO)C[C@@H](C)[C@H](CN(C)Cc1ccc(C(F)(F)F)cc1)O2,inactive
18,COc1cc(N2CCC(O)CC2)ccc1Nc1cc(Nc2ccccc2S(=O)(=O)C(C)C)c2cc[nH]c2n1,inactive
19,C[C@H](CO)N1C[C@H](C)[C@@H](CN(C)S(=O)(=O)c2ccc(F)cc2)Oc2cc(C#Cc3ccncc3)ccc2S1(=O)=O,inactive
20,[Fe+3].CC/1=C(CCC(=O)O)/C/2=C/c3[nH]c(c(c3CCC(=O)O)C)/C=C/3\N=C(/C=C/4\N=C(\C=C1/N2)C(=C4C)C=C)C(=C3C)C=C,active
21,C=CCC[C@H](Cc1ccc(F)cc1)C(=O)OC[C@@H](NC(=O)[C@H](CC=C)CC(=O)N(CCO)Cc1ccccc1)C(C)(C)C,inactive
22,C[C@@H]1CCCCO[C@@H](CN(C)S(=O)(=O)c2ccccc2)[C@@H](C)CN([C@@H](C)CO)C(=O)c2cc(NC(=O)Nc3ccc(C(F)(F)F)cc3)ccc2O1,inactive
23,C[C@@H]1CN([C@H](C)CO)C(=O)c2c(c3ccccc3n2C)-c2ccccc2CO[C@@H]1CN(C)S(=O)(=O)c1ccc(C(F)(F)F)cc1,inactive
